The nature of experiment [1]: cAMP Responsive Elements (CRE) small molecule antagonists, cell-based qHTS assay: qHTS cell viability counter screen (AID 2060913). Further: nearly all actives have a fitted effect of over 40% in size. An outline of the steps:
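Cytotoxicity counter screen multiplexed with the CRE-bla antagonist read: HEK293T cells in DMEM with dialyzed FBS and 25 mM HEPES were treated 3 hrs under 0.25 uM final NKH477, then viability measured by CellTiter-Glo luminescence.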
On the technique in general: qHTS replaces the single test concentration by a dilution series.

A short description of experiment [2]: cAMP Responsive Elements (CRE) small molecule agonists, cell-based qHTS assay: qHTS cell viability counter screen (AID 2060914). Further: nearly all actives have a fitted effect of over 50% in size. In short, it runs like this:
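Luminescence read-out (CellTiter-Glo, 30 min RT) of ATP-based viability in CRE-bla HEK 293T cells, run in the same wells as the β-lactamase reporter assay after 3 h compound treatment at 37 °C.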

“And” between values parts separate entries of the source, which are not always exact repeats. Equal values may be shown once. Inconclusive results are not listed. Unmarked numbers belong to inactive results. The source made the active and inactive calls. The call rests on the fitted dose curve; in most records, active means well fitted cell-killing curve with a large enough effect in the repeat runs; inconclusive means weak or mixed curves, or effect the other way; inactive means flat fitted curve, though single readings scatter.
On the % scale 0 is the no-effect control and ±100 the full control effect; potency means the concentration at half of the fitted maximal effect.

For the compound `O=C(c1ccccc1)c1ccccc1O`, the Potency entry in experiment [1] and in experiment [2] was “inactive” in each case.
Regarding `NC(=O)CC[C@@H](N)C(=O)O`, the Potency entry in experiment [1] and in experiment [2] was “inactive” each time.
With `C=C(C)C(=O)OCCCCCCOC(=O)C(=C)C`, the Potency entry in experiment [1] and in experiment [2] was “inactive” throughout.
Regarding `Cn1c(=O)c2c(ncn2CC(O)CO)n(C)c1=O` (centres undefined), the Potency result in experiment [1] and in experiment [2] was “inactive” throughout.
In the case of `C=CCc1ccc(O)c(OC)c1`, the Potency entry in experiment [1] and in experiment [2] was “inactive” in each case.
In the case of `NC(N)=N/N=C/c1c(Cl)cccc1Cl`, the Potency entry in experiment [1] and in experiment [2] was “inactive” in each case.
Consider `NCCN1CCOCC1`, for which the Potency result in experiment [1] and in experiment [2] was “inactive” throughout.
With `C#C[C@]1(O)CC[C@H]2[C@@H]3CCC4=CC(=O)CC[C@@H]4[C@H]3CC[C@@]21CC`, the Potency result in experiment [1] and in experiment [2] was “inactive” in each case.
Take `CN1Cc2c(N)cccc2C(c2ccccc2)C1` (centres undefined): the Potency result in experiment [1] and in experiment [2] was “inactive” in each case.
In the case of `CCCCCCCC/C=C/CCCCCCCC1=NCCN1CCO`, the Potency entry in experiment [1] and in experiment [2] was “inactive” throughout.
Turning to `CCCCC(=O)O`, the Potency entry in experiment [1] and in experiment [2] was “inactive” throughout.
On to `CC(=O)NCCCS(=O)(=O)O`, for which the Potency entry in experiment [1] and in experiment [2] was “inactive” each time.
`CN1CCN(c2cc3c(cc2F)c(=O)c(C(=O)O)cn3-c2ccc(F)cc2)CC1`: the Potency entry in experiment [1] and in experiment [2] was “inactive” each time.
With `c1ccc2c(c1)ccc1ncccc12`, the Potency result in experiment [1] and in experiment [2] was “inactive” throughout.
In the case of `CC(C)C(=O)Nc1cccc(C(F)(F)F)c1`, the Potency result in experiment [1] and in experiment [2] was “inactive” throughout.
On to `[O-][N+](=Nc1ccccc1)c1ccccc1`, for which the Potency result in experiment [1] and in experiment [2] was “inactive” throughout.
Consider `CCCCCCCCCCCCCCCC[N+](C)(C)CC`, for which the Potency in experiment [1] is 57.1 µM (active) and 26.6 µM (active); in experiment [2] it was 54.6 µM (active) and 26.6 µM (active).
As for `Oc1c(Cl)cc(Cl)c(Cl)c1Cl`, the Potency result in experiment [1] and in experiment [2] was “inactive” throughout.
With `CC(Cc1cccc(C(F)(F)F)c1)NCCOC(=O)c1ccccc1` (centres undefined), the Potency entry in experiment [1] and in experiment [2] was “inactive” each time.
In the case of `CCCCC(CC)COC(=O)c1ccccc1O` (centres undefined), the Potency result in experiment [1] and in experiment [2] was “inactive” in each case.
Take `O=C(O)C(=O)Nc1cccc(-c2nn[nH]n2)c1`: the Potency entry in experiment [1] and in experiment [2] was “inactive” throughout.
Turning to `O=c1[nH]c2ccc(Cl)cc2o1`, the Potency result in experiment [1] and in experiment [2] was “inactive” throughout.
As to `N[C@H]1C(O)O[C@H](CO)[C@@H](O)[C@@H]1O` (some centres undefined), the Potency result in experiment [1] and in experiment [2] was “inactive” in each case.
For `O=C1CCCC(=O)O1`, the Potency result in experiment [1] and in experiment [2] was “inactive” in each case.
For the compound `ON=C1CCCCC1`, the Potency entry in experiment [1] and in experiment [2] was “inactive” each time.
With `C=COCCCC`, the Potency result in experiment [1] and in experiment [2] was “inactive” throughout.
In the case of `CCOC(=O)CS`, the Potency result in experiment [1] and in experiment [2] was “inactive” throughout.
Take `COc1nccnc1CC(C)C`: the Potency entry in experiment [1] and in experiment [2] was “inactive” in each case.
Consider `O=S(=O)(O)c1ccc(N=Nc2c(O)ccc3cc(S(=O)(=O)O)ccc23)cc1`, for which the Potency entry in experiment [1] and in experiment [2] was “inactive” in each case.
On to `CN1CCC[C@@H]1c1cccnc1`, for which the Potency entry in experiment [1] and in experiment [2] was “inactive” in each case.
Regarding `[O-][n+]1cccc(CO)c1`, the Potency entry in experiment [1] and in experiment [2] was “inactive” each time.
`CCOC(=O)n1ccn(C)c1=S`: the Potency result in experiment [1] and in experiment [2] was “inactive” each time.
As to `CC(=O)N(O)CCCCCNC(=O)CCC(=O)N(O)CCCCCNC(=O)CCC(=O)N(O)CCCCCN`, the Potency entry in experiment [1] and in experiment [2] was “inactive” in each case.
Consider `Nc1ccc(Oc2cccc(Oc3ccc(N)cc3)c2)cc1`, for which the Potency entry in experiment [1] and in experiment [2] was “inactive” each time.
As for `CC(C)(O)c1ccccc1`, the Potency result in experiment [1] and in experiment [2] was “inactive” throughout.
As for `CC(C)NC[C@@H](O)COc1cccc2ccccc12`, the Potency result in experiment [1] and in experiment [2] was “inactive” in each case.
As for `CC(C)c1cccc(C(C)C)c1N`, the Potency result in experiment [1] and in experiment [2] was “inactive” in each case.
With `CCCCCCC(=O)O`, the Potency entry in experiment [1] and in experiment [2] was “inactive” in each case.
In the case of `CC(C)(C)c1ccc(S)cc1`, the Potency result in experiment [1] and in experiment [2] was “inactive” in each case.
In the case of `CCN(CC)CC`, the Potency result in experiment [1] and in experiment [2] was “inactive” in each case.
Consider `COCC(=O)O`, for which the Potency result in experiment [1] and in experiment [2] was “inactive” each time.
Regarding `OCCN1C[C@H](O)[C@@H](O)[C@H](O)[C@H]1CO`, the Potency result in experiment [1] and in experiment [2] was “inactive” throughout.
Turning to `C[C@@H]1CN(c2c(F)c(F)c3c(=O)c(C(=O)O)cn(C4CC4)c3c2F)C[C@H](C)N1`, the viability change, negative = cytotoxic in experiment [1] is -1.63% [at 18.9 µM]. Further, the activity change, negative = cytotoxicity in experiment [2] is -12.9% [at 18.9 µM].
On to `CC/C=C\CCO`, for which the Potency result in experiment [1] and in experiment [2] was “inactive” each time.
On to `CCC(=O)Oc1ccc(/C(CC)=C(\CC)c2ccc(OC(=O)CC)cc2)cc1`, for which the Potency result in experiment [1] and in experiment [2] was “inactive” throughout.
Regarding `Clc1cc(Cl)nc(Cl)n1`, the Potency entry in experiment [1] and in experiment [2] was “inactive” in each case.
In the case of `Cc1cc(O)c2c(O)c3c(O)cccc3cc2c1`, the Potency result in experiment [1] and in experiment [2] was “inactive” throughout.
Regarding `Cc1ccc(C(C)(C)C)cc1`, the Potency result in experiment [1] and in experiment [2] was “inactive” each time.
Take `NC(=O)c1ccccc1Cl`: the Potency entry in experiment [1] and in experiment [2] was “inactive” in each case.
Take `CCC(=O)OCCC(C)CCC=C(C)C` (centres undefined): the Potency entry in experiment [1] and in experiment [2] was “inactive” throughout.
For the compound `CN1CCC[C@@H]1Cc1c[nH]c2ccc(CCS(=O)(=O)c3ccccc3)cc12`, the Potency result in experiment [1] and in experiment [2] was “inactive” throughout.
Take `CCN(CC)C(=O)C1CN2CCc3cc(OC)c(OC)cc3C2CC1OC(C)=O` (centres undefined): the Potency entry in experiment [1] and in experiment [2] was “inactive” in each case.
Consider `CCOC(=O)NCCOc1ccc(Oc2ccccc2)cc1`, for which the Potency entry in experiment [1] and in experiment [2] was “inactive” each time.
Take `COCCOCCOCCOCCOC`: the Potency entry in experiment [1] and in experiment [2] was “inactive” in each case.
As to `C[C@H]1NCc2cc(-c3ccc4c(=O)c(C(=O)O)cn(C5CC5)c4c3OC(F)F)ccc21`, the viability change, negative = cytotoxic in experiment [1] is 4.45% [at 18.9 µM]. Besides, the activity change, negative = cytotoxicity in experiment [2] was -2.79% [at 18.9 µM].
Turning to `Brc1c2ccccc2c(Br)c2ccccc12`, in experiment [1], the viability change, negative = cytotoxic is -0.61% [at 8.39 µM]. The activity change, negative = cytotoxicity in experiment [2] was -1.97% [at 8.39 µM].
As to `O=C(CCBr)N1CCN(C(=O)CCBr)CC1`, the Potency entry in experiment [1] and in experiment [2] was “inactive” throughout.

The values are drawn from PubChem BioAssay (Tox21).
